An excerpt weighted towards active compounds, which were near 19% of everything screened.
TDP1 cell noCPT = qHTS for Inhibitors of human tyrosyl-DNA phosphodiesterase 1 (TDP1): qHTS in cells in absence of CPT. DT40 Tdp1-/- hTDP1 cells, no CPT, ATP luminescence, 48 h. Potency, µM (highest dose often 46.2 µM), inactives show top-dose activity change, negative = growth inhibition, hits mostly inhibitors. 420,000 tested, 15% active; note: potency is the fitted concentration of half-maximal effect; nearly all actives have a fitted effect of over 55% in size
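Chicken DT40 Tdp1-/- cells complemented with human TDP1, screened without camptothecin (DMSO vehicle only), 400 cells/well. Compounds pin-transferred, cells incubated at 37 °C for at least 48 hr. Growth read as ATP-dependent luminescence (CellTiter-Glo, 30 min at RT).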
ELG1 repair inh = blocks ELG1-dependent DNA repair in HEK293T cells | Potency, µM (titrated, usually from 46.1 µM), for the others: at the highest dose activity change, negative = inhibition, most hits filed as inhibitors | HEK293T ELG1-luciferase reporter, luminescence, 16 h; DNA damage induced by 5-fluorouridine | 330,000 tested, 2.3% active; note: potency is the fitted concentration of half-maximal effect; nearly all actives have a fitted effect of over 55% in size
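Reporter activity after DNA damage by 5-fluorouridine is monitored. Compound-treated cells incubate 16 hr at 37 °C, then ONE-Glo is added for 30 min before luminescence reading.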
HT1080-NT tox = kills 2HG-producing HT-1080-NT fibrosarcoma cells | Potency, µM (series often up to 46.1 µM), without a hit: at the highest dose activity, negative = less viability, actives largely listed as cytotoxic | AID 686970 | HT-1080-NT fibrosarcoma viability, CellTiter-Glo ATP luminescence, 48 h | 360,000 tested, 1.6% active;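 note: NT is the 2HG producing partner of a matched IDH1 knockdown line; potency is the fitted concentration of half-maximal effect; 0% = DMSO-treated cells and -100% = media-only wells without cells; nearly all actives have a fitted effect of over 55% in size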
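Viability by CellTiter-Glo luminescence after 48 h compound exposure at 37C of HT-1080-NT cells (750/well, RPMI, 5% FBS). % activity scaled between DMSO wells and medium-only wells, then curve-fitted and categorized by curve class.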
IL1B secr inh = blocks inflammasome-driven IL-1 beta release | 360,000 tested, 4.7% active | THP-1 LPS/ATP IL-1B secretion, AlphaLISA, 16 h; stronger effect = lower value | activity change, % at 57.5 µM; in the data active = activity change below about -50%; inconclusive = mostly about -30% to -49%
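THP-1 cells pretreated 1 hr with compounds (up to 57.5 uM final), then stimulated with LPS (250 ng/mL final) plus ATP (1.25 mM final); secreted IL-1B measured by AlphaLISA after 16 hr, decreased signal indicating inhibition.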
HT1080 IDH1KD tx = toxicity to HT-1080 IDH1 knockdown cells (counter line) | AID 686971 | HT-1080 IDH1 knockdown viability, ATP luminescence, 48 h | 360,000 tested, 2% active | Potency, µM (highest dose often 46.1 µM), inactives show top-dose activity, negative = toxicity, usual class: cytotoxic;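 note: potency is the fitted concentration of half-maximal effect; 0% = DMSO wells and -100% = cell-free medium wells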
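% activity derives from luminescence (CellTiter-Glo), normalised to DMSO and no-cell wells. HT-1080-IDH1KD cells, 750/well, had 48 h compound exposure at 37 °C.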
DT40 TDP1 CPT = DT40-hTDP1 cell growth loss with CPT | 420,000 tested, 12% active | chicken DT40 Tdp1-/-;hTDP1 cells + 20 nM CPT, ATP luminescence, 48 h | Potency, µM (highest dose often 46.2 µM), without a hit: at the top dose activity change, negative = growth inhibition, most hits filed as inhibitors; note: potency is the fitted concentration of half-maximal effect; nearly all actives have a fitted effect of over 55% in size
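Chicken DT40 Tdp1-/- cells complemented with human TDP1, 400 cells/well, exposed to compounds plus 20 nM camptothecin for at least 48 h at 37 C; viability read as ATP content by CellTiter-Glo luminescence.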
The depositor's hits bear a star; ? = inconclusive; · = no result shown; ! = not active in a repeat; [ ] = another dose, or the depositor's remark. Unless noted, calls come from the whole dose curve; as a rule, active = well fitted curve in the direction sought with a large enough effect; inconclusive = small, poorly fitted or top-dose-only effect, or another doubt; inactive = no such curve, though single readings can be large; an effect the other way counts as inactive or inconclusive. Unless noted, % is set by controls: 0 for no effect and ±100 for the full control effect.

SMILES	TDP1 cell noCPT	ELG1 repair inh	HT1080-NT tox	IL1B secr inh	HT1080 IDH1KD tx	DT40 TDP1 CPT
Cc1c(NC=C(C#N)C#N)c(=O)n(-c2ccccc2)n1C	-15.9%	-11.9%	-15.7%	12.9	-10.3%	2.6%
CCCN(C(=O)c1cccs1)c1nnc(-c2ccncc2)s1	?	?	19.0%	-50.4*	12.9%	-24.1%
COc1ccc(-c2cc3ccccc3n2CC(O)CNC(CO)(CO)CO)cc1 (centres undefined)	?	12.6%	-37.8%	6.4	-25.6%	?
O=c1c(-c2cc(F)cc(F)c2)nc2cnc(N3CCOCC3)nc2n1CCc1ccccc1	15.6%	·	·	·	·	-0.5%
CC(C)n1cc(CN2CCC(C(=O)Nc3cccc(-c4cscn4)c3)CC2)cn1	-1.7%	2.1%	-1.7%	-7.6	-17.7%	-15.0%
O=c1c(-c2ccccc2)nc2cncnc2n1Cc1ccc(F)cc1	20.6µM*	·	·	·	·	?
CN1C(=O)C(N=Nc2ccc([N+](=O)[O-])cc2)SC1=S (centres undefined)	6.51µM*	·	?	-89.3*	?	7.31µM*
COc1ccccc1NS(=O)(=O)c1ccc(C(=O)NCC(c2ccco2)N2CCCCC2)cc1 (centres undefined)	-24.9%	·	2.6%	21.2	-0.3%	14.6µM*
Cc1ccc(-n2c([C@@H]3C[C@H]3c3ccccc3)n[nH]c2=S)cc1	6.5%	8.5%	8.0%	16.0	13.6%	5.0%
CC1=NOC(=O)/C1=C/c1ccc(O)c(Br)c1	?	12.6%	16.0%	-18.9	6.2%	10.6%
CCCCC(=O)Nc1cccc(OCc2cc(=O)n3ccccc3n2)c1	-20.4%	·	·	·	·	1.0%
CC(C)(C)c1ccc(-c2cc(-c3ccccc3O)[nH]n2)cc1	?	?	?	-98.6*	14.6µM*	?
CCn1c(-c2ccccc2F)nc2cc(C(=O)NC(c3ccccn3)C(F)(F)F)cc(NC(C)=O)c21 (centres undefined)	-13.0%	·	·	·	·	6.9%[9.04 µM]
CCOC(=O)c1sc(NC(=O)Nc2ccc(Cl)cc2)cc1C	3.66µM*	14.2%	?	-102.9*	?	5.8µM*
CCN1C(=O)[C@H]2[C@@H](c3ccc(C(F)(F)F)cc3)N[C@]3(CCCN(Cc4ccco4)C3=O)[C@H]2C1=O	16.4µM*	·	-9.5%	19.4	-14.6%	23.1µM*
COc1ccc(C(=O)Nc2ccc(S(=O)(=O)Nc3onc(C)c3C)cc2)c(OC)c1	-10.6%	?	0.1%	17.9	-3.9%	-1.3%
COCCNC(=O)C1(C)CCCN(C(=O)c2c(-c3ccccc3)noc2C)C1 (centres undefined)	-12.1%	·	1.6%	6.0	18.5%	-3.4%
CCO[C@H]1OC(C(=O)N2CCN(Cc3ccccc3)CC2)=C[C@@H](C2CCCCC2)[C@@H]1CCCO	9.2µM*	-0.6%	-1.8%	-60.2*	-4.3%	9.2µM*
CS(=O)(=O)N1CCc2cc(C(=O)N3CCN(c4cccc(Cl)c4)CC3)ccc21	18.4µM*!	?	0.9%	-7.7	3.9%	16.4µM*
CC(C)(C)OC(=O)NCCCCc1cn(CC(=O)N2CCN(C(=O)OC(C)(C)C)CC2)nn1	?	9.5%	11.7%	0.0	8.7%	?
CCc1cccc(NC(=O)C(Cc2ccccc2)NS(=O)(=O)c2ccc3c(c2)oc(=O)n3C)c1 (centres undefined)	-30.6%	·	·	·	·	6.7%
Cc1oc(C)c2c(=O)cc(-c3ccc4c(c3)OCO4)cc(OC(=O)c3ccccc3Br)c12	?	·	·	·	·	16.4µM*
CC1CN(C(=O)C2(C)CC2(Br)Br)CC(C)O1 (centres undefined)	-4.2%	-0.3%	0.8%	14.9	-1.4%	-4.2%
CCO[C@H]1OC(C(=O)NCc2nc3ccccc3[nH]2)=C[C@@H](C2CC2)[C@@H]1CCCO	0.581µM*	22.1%	?	50.0	2.06µM*	0.82µM*
CCCn1c(=O)[nH]c(=O)c2c1nc(-c1cc([N+](=O)[O-])ccc1Cl)n2CCOC	-15.0%	-8.7%	0.9%	17.1	-1.8%	0.5%
SMILES	TDP1 cell noCPT	ELG1 repair inh	HT1080-NT tox	IL1B secr inh	HT1080 IDH1KD tx	DT40 TDP1 CPT
Brc1cccc(-c2nc3cccnc3nc2-c2cccc(Br)c2)c1	16.4µM*	-16.7%	14.9%	30.0	13.1%	?
COc1ccc(/C(N)=N/OC(=O)CN(C)S(=O)(=O)c2ccc(C)cc2)cc1	?	?	-2.1%	36.6	-5.5%	?
CC(C)Oc1ccc(C(=O)N2CCN(c3nc4c(F)cc(F)cc4s3)CC2)cc1	?	·	·	·	·	-26.7%
O=C(NCCc1ccccn1)C1CC12CCN(C(=O)c1ccccc1Cl)CC2 (centres undefined)	6.4%	·	·	·	·	2.7%
COc1ccc(NCC(=O)Nc2ccc(Cl)cc2C)c(OC)c1	29.1µM*	-18.8%	?	?	15.8µM*	?
COCCN(C(=O)C1CCCO1)c1c(N)n(CC(C)C)c(=O)[nH]c1=O (centres undefined)	22.6%	19.6%	6.0%	1.0	0.6%	-1.1%
COc1cc(OC)c(NS(=O)(=O)c2cc(C(=O)OC(C)C(=O)NC3CC3)c(Cl)cc2Cl)cc1Cl (centres undefined)	23.1µM*	?	1.7%	-11.3	6.9%	18.4µM*
CC(c1ccc(F)cc1)n1c(-c2cccs2)n[nH]c1=S (centres undefined)	0.6%	11.7%	5.5%	16.7	11.8%	2.0%
Cc1ccc(C)c(-n2cc(-c3ccccc3)nc2SCC(=O)Nc2ccccc2)c1	18.4µM*	·	·	·	·	?
O=C(CSCc1ccccc1Br)N/N=C/c1ccc(OCC(=O)N2CCCCC2)cc1	2.91µM*	25.9µM*	7.9%	0.0	9.8%	-7.3%
COc1ccc(S(=O)(=O)N2CCCC2CNC(=O)C(=O)Nc2ccc(C)cc2)cc1 (centres undefined)	?	?	-4.6%	-23.4	2.4%	?
Cc1nn(-c2ccccc2)c(Cl)c1/C=N/NC(N)=O	-11.7%	?	8.9%	·	10.8%	1.7%
COc1ccc(N(CC(O)Cn2c3ccccc3c3ccccc32)S(=O)(=O)c2ccccc2)cc1 (centres undefined)	?	-10.8%	-25.1%	-23.1	?	?
O=c1c2cc(N3CCOCC3)ccc2[nH]c(=S)n1Cc1ccco1	20.6µM*	11.9%	?	9.7	?	?
CC(C)N(C)c1ncnc2c1ncn2[C@H]1CN(Cc2ccc3c(c2)OCO3)C[C@@H](CO)O1	?	·	0.3%	-22.6	8.4%	-14.3%
COc1ccc(S(=O)(=O)N2CCCCC2)cc1NC(=O)c1ccc(N2CCCC2=O)cc1	-1.1%	-23.5%	0.3%	-7.6	-4.7%	-18.6%

Source: PubChem BioAssay
